Compound activity from PubChem BioAssay.
Only some compounds are listed: those with a hit (about 3.6% of all), similar ones and a draw of the others.
ERK AVP inh = qHTS Assay for Inhibitors of the ERK Signaling Pathway using a Homogeneous Screening Assay. HEK293-V1b, vasopressin-stimulated pERK AlphaScreen. Potency, µM (doses to about 57.5 µM), for the others: top-dose activity, negative = inhibition, hits mostly inhibitors. 72,000 tested, 0.99% active. AID 995, 2007; note: % is set by controls: 0 for no effect and ±100 for the full control effect; nearly all actives have a fitted effect of over 55% in size
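Overnight-seeded V1b-HEK293 cells in 1% FBS got compound, then vasopressin (25 nM final, 5 min, 37C), then lysis buffer. AlphaScreen detection of phospho-ERK; activity normalized to basal and full-stimulation controls.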
CRE-bla Fsk = Cell signaling CRE-BLA (Fsk stim) | CHO CRE-bla reporter (cAMP response element driving beta-lactamase), forskolin EC10, beta-lactamase ratio | AID 662, 2007 | Potency, µM (highest dose often 38.2 µM), without a hit: top-dose activity change, negative = inhibition, most hits filed as activators | 71,000 tested, 2.5% active; active = well fitted activation curve with a large enough effect in the signal ratio, with a control signal flat, not every such curve was filed as active; inconclusive = small, poorly fitted or top-dose-only effect, or effect the other way, or a change in a side signal; the % refers to the signal ratio; note: % of control where 0% means no effect
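Modulation of forskolin signalling: compounds in titration series added with EC10 NKH 477 to CHO cells carrying a CRE-driven beta-lactamase reporter, 3 h, 37C. CCF4 FRET ratio (460/530 nm, ex 405 nm) gives %activity and AC50.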
TSHR ag = qHTS Assay for Agonists of the Thyroid Stimulating Hormone Receptor; Potency, µM (titrated, usually from 57.1 µM), for inactives: top-dose activation, most hits filed as activators; 73,000 tested, 0.48% active; Thyrotropin receptor (Homo sapiens), P16473; HEK293-CNG-TSHR cells (CNG channel as cAMP sensor), membrane potential dye, cAMP; active = well fitted activation curve with a large enough effect in the main read-out, with a control signal flat, not every such curve was filed as active; inconclusive = small, poorly fitted or top-dose-only effect, or a change in a side signal; inactive = no such curve, though single readings can be large or run the other way; % of control where 0% means no effect;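 note: the control signal comes from parental cells without the receptor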
Target sequence (P16473 whole entry, looked up): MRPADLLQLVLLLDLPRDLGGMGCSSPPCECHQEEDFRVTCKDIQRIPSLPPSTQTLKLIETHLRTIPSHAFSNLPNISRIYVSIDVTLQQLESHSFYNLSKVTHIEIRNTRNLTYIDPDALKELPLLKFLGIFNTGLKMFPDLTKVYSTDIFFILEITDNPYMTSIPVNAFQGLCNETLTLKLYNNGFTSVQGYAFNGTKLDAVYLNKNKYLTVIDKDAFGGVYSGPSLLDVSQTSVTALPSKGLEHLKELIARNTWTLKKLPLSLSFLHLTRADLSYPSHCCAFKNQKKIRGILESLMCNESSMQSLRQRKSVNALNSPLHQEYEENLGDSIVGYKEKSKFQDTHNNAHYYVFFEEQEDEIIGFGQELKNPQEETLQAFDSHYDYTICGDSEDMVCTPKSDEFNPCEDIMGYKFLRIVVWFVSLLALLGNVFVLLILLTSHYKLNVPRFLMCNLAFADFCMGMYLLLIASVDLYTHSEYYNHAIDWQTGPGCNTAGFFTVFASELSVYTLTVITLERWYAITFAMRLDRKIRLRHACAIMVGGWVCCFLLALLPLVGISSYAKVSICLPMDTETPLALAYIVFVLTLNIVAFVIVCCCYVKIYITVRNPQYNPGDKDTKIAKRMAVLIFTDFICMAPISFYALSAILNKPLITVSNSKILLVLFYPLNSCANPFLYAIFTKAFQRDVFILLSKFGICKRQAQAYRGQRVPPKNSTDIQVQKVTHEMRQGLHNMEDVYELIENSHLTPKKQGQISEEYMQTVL
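cAMP rise detected as CNG-channel membrane depolarization by fluorescent dye (emission 590 nm), 30 min after compound, following 60 min dye loading containing 100 uM RO 20-1724 at room temperature. Cells: TSHR/CNG HEK 293, with parental CNG HEK 293 as control.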
HEK293 cAMP ctrl = qHTS Assay for Agonists of the Thyroid Stimulating Hormone Receptor: Activators of Intracellular cAMP Concentrations in Parental HEK 293 | parental HEK293 CNG cAMP sensor, membrane potential fluorescence | Potency, µM (titrated, usually from 57.1 µM), inactives show top-dose activation, hits mostly activators | 73,000 tested, 2.5% active | AID 938, 2007; note: % of control where 0% means no effect; nearly all actives have a fitted effect of over 55% in size
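Counterscreen for endogenous-receptor signalling: CNG-channel HEK 293 cells report cAMP rise by membrane depolarization. After 60 min dye equilibration with 100 uM RO 20-1724, compounds incubated 30 min before bottom-read fluorescence at 590 nm.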
IkB sig inh = IkB Signaling; ABC-DLBCL IkBa-CBG/CBR dual luciferase ratio, 4 h; response scale: scaled: untreated 0%, proteasome inhibitor 100%; Potency, µM (series often up to 57.1 µM), for the others: top-dose IkBa stabilization activation; 110,000 tested, 0.04% active; active = well fitted curve in the direction sought with a large enough effect in the signal ratio, not every such curve was filed as active; inconclusive = small, poorly fitted or top-dose-only effect, or a change in a side signal; the % refers to the signal ratio;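 note: the direction sought is a rising ratio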
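Luminescence ratio of IκBα-fused green versus native red beetle luciferase in OCI-Ly3 cells, 4 h post-doxycycline with compound; red signal alone, scaled from basal (0%) to zero light (-100%), flagged nonspecific or cytotoxic effects.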
Numbers without * were called inactive; [ ] = remark or other dose. Unless noted, calls come from the whole dose curve; as a rule, active = well fitted curve in the direction sought with a large enough effect; inconclusive = small, poorly fitted or top-dose-only effect, or another doubt; inactive = no such curve, though single readings can be large; an effect the other way counts as inactive or inconclusive. Potency is the fitted concentration of half-maximal effect.

`Cc1cc2c(C)cc(=O)oc2c2c1NCCC2` gave ERK AVP inh -17%, CRE-bla Fsk inconclusive, TSHR ag -3%, HEK293 cAMP ctrl -1% and IkB sig inh 2%.
O=C(c1ccco1)N1CCN(S(=O)(=O)c2ccc(S(=O)(=O)NC3CCCC3)cc2)CC1 was read as ERK AVP inh 4%, CRE-bla Fsk 12%, TSHR ag inconclusive, HEK293 cAMP ctrl inconclusive and IkB sig inh 0%.
CCCn1c(=N)n(CC(O)COc2cccc(C)c2)c2ccccc21 (stereo unspecified) was read as ERK AVP inh 5%, CRE-bla Fsk -8%, TSHR ag inconclusive, HEK293 cAMP ctrl 16µM* and IkB sig inh inconclusive.
Screening Clc1ccccc1-c1nccc(NCc2cccs2)n1 returned ERK AVP inh 16µM*, CRE-bla Fsk inconclusive, TSHR ag inconclusive, HEK293 cAMP ctrl inconclusive and IkB sig inh 3%[11.4 µM].
Screening Cc1cccc(-n2c(SCC(=O)NCc3ccco3)nc3ccccc3c2=O)c1 returned ERK AVP inh inconclusive, CRE-bla Fsk inconclusive, TSHR ag inconclusive, HEK293 cAMP ctrl inconclusive and IkB sig inh 2%.
For N#Cc1cc2c(=O)n3ccccc3nc2n(-c2nnc(SCc3ccc(F)cc3)s2)c1=O the results were IkB sig inh -1%.
For O=C1C=C(N2CCN(c3ccccn3)CC2)C(=O)c2c(O)ccc(O)c21 the results were ERK AVP inh inconclusive, CRE-bla Fsk 3.2µM*, TSHR ag inconclusive, HEK293 cAMP ctrl -37%[11.4 µM] and IkB sig inh 5µM*.
For CCOC(=O)C1=C(C)Nc2nc(SC)nn2C1c1ccc(C(=O)OC)cc1 (stereo unspecified) the results were ERK AVP inh 14%, CRE-bla Fsk inconclusive, TSHR ag 16µM*, HEK293 cAMP ctrl 12% and IkB sig inh -1%.
COC(=O)c1cc2sccc2n1CC(=O)Nc1cccc(SC)c1 was read as ERK AVP inh -2%, CRE-bla Fsk -10%, TSHR ag inconclusive, HEK293 cAMP ctrl 25µM* and IkB sig inh -1%.
COc1ccc(Nc2oc(COc3cccc(C)c3)nc2C#N)cc1 was read as ERK AVP inh inconclusive, CRE-bla Fsk 12%, TSHR ag 13%, HEK293 cAMP ctrl 4% and IkB sig inh 3%.
`O=C(O)C1CCC(CNc2c(NC3CCCCC3)c(=O)c2=O)CC1` (stereo unspecified) gave CRE-bla Fsk 0%, TSHR ag 38%, HEK293 cAMP ctrl 26% and IkB sig inh 3%.
Screening COc1ccc(-n2nc(C(=O)Nc3ccc4c(c3)OCO4)c3c4ccccc4n(C)c3c2=O)cc1 returned ERK AVP inh -14%, CRE-bla Fsk 2%, TSHR ag inconclusive, HEK293 cAMP ctrl 16µM* and IkB sig inh 0%.
Screening O=C(NC1CCCCCC1)C1c2ccccc2C(=O)N1Cc1ccco1 (stereo unspecified) returned ERK AVP inh 21%, CRE-bla Fsk -12%, TSHR ag inconclusive, HEK293 cAMP ctrl 13µM* and IkB sig inh 1%.
`CCN1CCN(C(c2ccccc2F)c2nnnn2Cc2ccc3c(c2)OCO3)CC1` (stereo unspecified) gave ERK AVP inh -16%, CRE-bla Fsk 0%, TSHR ag 7%, HEK293 cAMP ctrl 20% and IkB sig inh 7%.
COC(=O)[C@@]1(Cc2ccc(F)cc2)[C@H]2c3cc(C(=O)N(C)C)n(Cc4ccc(C)o4)c3C[C@H]2CN1C(=O)c1ccccc1 was read as ERK AVP inh 18%, CRE-bla Fsk 1%, TSHR ag inconclusive and HEK293 cAMP ctrl 3.2µM*.
`CCCn1c(N)c(C(=O)CSc2nnc(-c3ccco3)n2Cc2ccccc2)c(=O)[nH]c1=O` gave ERK AVP inh -24%, CRE-bla Fsk -3%, TSHR ag -1%, HEK293 cAMP ctrl -8% and IkB sig inh 0%.
`Oc1cccc(Nc2nc(NCC3CCCO3)c3ccccc3n2)c1` (stereo unspecified) gave ERK AVP inh 16µM*, CRE-bla Fsk 3%, TSHR ag inconclusive, HEK293 cAMP ctrl inconclusive and IkB sig inh inconclusive.
Screening Cc1ccccc1OCC(O)Cn1c(=N)n(CCN2CCOCC2)c2ccccc21 (stereo unspecified) returned ERK AVP inh -11%, CRE-bla Fsk -1%, TSHR ag inconclusive, HEK293 cAMP ctrl 10µM* and IkB sig inh 0%.
For CCC/C=C(\CCC)C(NC(=O)c1ccc(C(F)(F)F)cc1)c1ccc(C(F)(F)F)cc1 (stereo unspecified) the results were ERK AVP inh 13%, CRE-bla Fsk inconclusive, TSHR ag 15% and HEK293 cAMP ctrl 27%.
`CCCc1nc(N)c(C#N)c(-c2cccnc2)c1CC` gave CRE-bla Fsk 13µM*, TSHR ag 11%, HEK293 cAMP ctrl 15% and IkB sig inh 1%.
Screening CCn1c(=N)n(CC(O)COc2cccc(C)c2)c2ccccc21 (stereo unspecified) returned ERK AVP inh 11%, CRE-bla Fsk inconclusive, TSHR ag inconclusive, HEK293 cAMP ctrl inconclusive and IkB sig inh 1%.
For CCOC(=O)c1cc2c(=O)n3cccc(C)c3nc2n(CCOC)c1=NC(=O)c1ccncc1 the results were ERK AVP inh -5%, CRE-bla Fsk -3%, TSHR ag 10%, HEK293 cAMP ctrl 14% and IkB sig inh 1%.
`C/C(CCc1oc2ccccc2c1-c1ccc(C)o1)=N/O` gave ERK AVP inh -6%, CRE-bla Fsk 2%, HEK293 cAMP ctrl 14% and IkB sig inh inconclusive.
Cc1oc(-c2ccccc2F)nc1CS(=O)CC(=O)NCc1cccs1 (stereo unspecified) was read as ERK AVP inh -21%, CRE-bla Fsk -17%, TSHR ag inconclusive, HEK293 cAMP ctrl inconclusive and IkB sig inh 2%.
For COc1cc(OC)cc(C(=O)Nc2ccc(-c3nc4ccccc4s3)c(C)c2)c1 the results were IkB sig inh -3%.
Screening Cc1noc(C)c1COC(=O)c1cc(C)n(-c2ccccc2)c1C returned ERK AVP inh 3%, CRE-bla Fsk inconclusive, TSHR ag inconclusive, HEK293 cAMP ctrl inconclusive and IkB sig inh 8%.
CC(C)OC(=O)c1cn(-c2ccccc2)nc1-c1ccco1 was read as ERK AVP inh -16%, CRE-bla Fsk 11%, TSHR ag 25µM*, HEK293 cAMP ctrl 18% and IkB sig inh 17%.
Screening CCOc1cccc(C(=O)N(Cc2ccc(F)cc2)C2CCS(=O)(=O)C2)c1 (stereo unspecified) returned ERK AVP inh -9%, CRE-bla Fsk -4%, TSHR ag 9%, HEK293 cAMP ctrl 4% and IkB sig inh 0%.
For O=C(Nc1ccccc1N1CCN(c2ccccc2)CC1)C1CCCCC1 the results were ERK AVP inh 3%, CRE-bla Fsk -5%, TSHR ag inconclusive, HEK293 cAMP ctrl 7.9µM* and IkB sig inh 0%.
For CCc1ccc(C2c3c(oc4cc(C)c(C)cc4c3=O)C(=O)N2c2nc(C)c(C(=O)OC)s2)cc1 (stereo unspecified) the results were IkB sig inh 1%.
